PfHsp90 set2 = growth inhibition of yeast expressing Plasmodium Hsp90; S. cerevisiae expressing PfHsp90, BacTiter-Glo ATP, 48 h; yeast lacking PDR1 and PDR3 efflux regulators; inhibition, % at 9.4 µM; actives 0.32% (n = 310,000);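 active = every replicate shows inhibition above about 80%, whatever the replicate mean, limit read from the data; inconclusive = mean inhibition reaches the set limit but some replicate falls short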
SKKanGAS inh = SKKanGAS growth inhibition | S. pyogenes SKKanGAS, kanamycin growth, BacTiter-Glo, 6 h | inhibition, % at 7.5 µM | actives 1.3% (n = 300,000);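 active = mean replicate score, as percent of positive control median, at least 50; inconclusive = mean below 50 but one replicate at or above 50; inactive = mean and every replicate below 50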;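 also: strain carries kanamycin resistance gene driven by streptokinase promoter and grows in 40 µg/ml kanamycin; loss of luminescence reflects streptokinase promoter inhibition or plain growth inhibition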
tim23-1 inh = inhibits growth of tim23-1 mutant yeast | inhibition, % at 20 µM | actives 1.3% (n = 330,000) | S. cerevisiae tim23-1 growth, BacTiter-Glo luminescence, 24 h;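 active = growth inhibition of the mutant yeast at or above 50%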;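 also: temperature-sensitive mutant grown at 25 °C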
TIM10 inh = TIM10 yeast growth inhibition; S. cerevisiae TIM10 strain growth, BacTiter-Glo luminescence, 24 h; inhibition, % at 10 µM; actives 1.4% (n = 330,000); AID 463195;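 active = inhibition of 40% or more at the single tested concentration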;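 also: wild-type TIM10 isogenic control strain grown at permissive 25 °C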
tim10-1 inh = growth inhibitors of tim10-1 mutant yeast | AID 463190 | inhibition, % at 20 µM | S. cerevisiae tim10-1 ts strain growth, BacTiter-Glo, 24 h | actives 2.2% (n = 330,000);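 active = inhibition of at least 40%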;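 also: mutant grown at 25 °C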
ATG4B inhibitor = ATG4B (human) cysteine protease inhibition; actives 0.51% (n = 340,000); ATG4B cleavage of LC3-PLA2, NBD-HPC fluorescence, 1 h; AID 504462; inhibition, % at 8.33 µM; in the data active = inhibition above about 40%
Target sequence (Q9Y4P1 whole entry, looked up): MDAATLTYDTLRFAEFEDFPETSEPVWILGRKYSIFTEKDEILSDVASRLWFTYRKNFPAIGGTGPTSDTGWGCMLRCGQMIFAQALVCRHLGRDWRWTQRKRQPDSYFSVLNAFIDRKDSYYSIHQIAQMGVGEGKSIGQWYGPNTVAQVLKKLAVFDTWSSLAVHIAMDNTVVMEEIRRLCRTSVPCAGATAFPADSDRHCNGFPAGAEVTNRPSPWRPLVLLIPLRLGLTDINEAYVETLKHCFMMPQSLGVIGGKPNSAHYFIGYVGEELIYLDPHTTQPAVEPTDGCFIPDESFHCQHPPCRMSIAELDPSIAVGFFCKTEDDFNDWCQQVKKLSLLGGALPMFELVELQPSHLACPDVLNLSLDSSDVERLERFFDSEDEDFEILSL
TIM10 conf = TIM10 yeast growth inhibition, confirmed; shares compounds with TIM10 inh; S. cerevisiae tim10 strain growth, BacTiter-Glo luminescence, 24 h; inhibition, % at 10 µM; actives 63% (n = 4,600); AID 463215;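 active = inhibition of yeast growth at or above a set limit in either of two replicates at 10 µM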; also: this counterscreen used the strain with wild-type TIM10
Each line names hits and unclear results; the compound was inactive in the other large screens (follow-up assays come after a bar, where shown). A selection: hits, their analogues and other compounds. The true share with any hit is near 4.7%.

Cc1csc2nc(O)c(C(=O)NCCCN3CCCC3=O)c(=O)n12	none (no result: PfHsp90 set2)
CCc1cccc(NC(=S)Nc2cccc3ccccc23)c1	none
Nn1c(COc2cccc(Br)c2)nnc1SCC(=O)N1CCc2ccccc2C1	none
Cc1cc(C(F)F)n2nc(C(=O)Nc3ccccc3F)nc2n1	TIM10 inh 64 | TIM10 conf inactive
O=C(Nc1ccccc1)c1ccc(Nc2c([N+](=O)[O-])cc([N+](=O)[O-])c3ccccc23)cc1	none
CCN(Cc1ccccc1)S(=O)(=O)c1c(C)[nH]c(C)c1C(=O)N1CCCC1	TIM10 inh 53 | TIM10 conf inactive
COc1ccc(NS(=O)(=O)c2ccc(OC)c(OC)c2)cc1OC	none
Cc1cc(C)c(C)c(S(=O)(=O)N[C@@H](C)C(=O)OCc2cc(=O)n3cc(Br)ccc3n2)c1C	none
COc1ccc(NC(=S)NC(NC(=O)c2cccc(Cl)c2)C(Cl)(Cl)Cl)c([N+](=O)[O-])c1 (stereo not given)	none
S=C(NCc1ccc(Cl)cc1)Nc1ccccc1	TIM10 inh 42 | TIM10 conf inactive
Cc1ccc(CN2CCN(/N=C\C(Br)=C\c3ccccc3)CC2)cc1	TIM10 inh 44 | TIM10 conf inactive
O=C(COC(=O)C1=COCCO1)Nc1cccc(S(=O)(=O)N2CCOCC2)c1	none
Cc1nc(-c2ccccn2)nc(SCC(=O)N2CCOCC2)c1Cl	none
CCc1nnc(NC(=O)C(NC(=O)c2ccccc2Cl)C(C)C)s1 (stereo not given)	none
Cc1[nH]c2ccccc2c1/C=N/Nc1nc(Nc2ccccc2)nc(N2CCOCC2)n1	TIM10 inh 52 | TIM10 conf 35
COc1ccc(OC)c2[nH]c(=O)c(CCNC(=O)c3ccc(Br)o3)cc12	TIM10 inh 47 | TIM10 conf inactive
Cc1[nH]n(-c2ccc([N+](=O)[O-])cc2)c(=O)c1C=NCCc1c(C)[nH]c2ccccc12	TIM10 inh 45 | TIM10 conf inactive
CCOC(=O)c1c(NS(=O)(=O)Cc2ccccc2)sc2c1CCCC2	none (no result: PfHsp90 set2)
O=C(O)CCSc1nc2ccccc2s1	none
O=c1c2c(nc3c(-c4ccccc4)c[nH]n13)CCC2	none
COc1cccc2[nH]c(C(=O)NCC3CCCO3)cc12 (stereo not given)	none
CCCC1(C(=O)OCC)NC(c2ccc(OC)cc2OC)C2C(=O)N(c3ccc4c(c3)OCCO4)C(=O)C21 (stereo not given)	none
O=C(/C=C/c1ccc(Cl)cc1)NC(=S)Nc1ccccc1C(=O)O	TIM10 inh 43 | TIM10 conf 32
COc1cccc(NC(=O)Nc2cccn(Cc3ccccc3)c2=O)c1	TIM10 inh 44 | TIM10 conf 28
COc1ccc(/C=N/Nc2nc(Nc3ccccc3)nc(N3CCCCC3)n2)c(OC)c1	TIM10 inh 41 | TIM10 conf inactive
O=C1c2ccccc2C(=O)c2cc(NC(=O)C3CC3)ccc21	TIM10 inh 44 | TIM10 conf inactive
COc1ccccc1/C=C/C1(C(=O)NC2CCCC2)CC(=O)N1c1ccc(F)cc1 (stereo not given)	TIM10 inh 41 | TIM10 conf inactive
Cc1ccc(C)c(-n2[nH]c3c4c(ccc3c2=O)C(=O)c2ccccc2C4=O)c1	TIM10 inh 53 | TIM10 conf 73
CN(C(=O)c1ccccc1)C1c2c(ccc3ccccc23)OCC1CO (stereo not given)	none
CCC(C)[C@H](NC(=O)C1CC(=O)N(c2ccc(OC)cc2)C1)C(=O)N1CCCCC1 (stereo not given in full)	none
Cc1nc2ccccc2c(=O)n1NC(=O)c1c(F)cccc1F	none
CCN(c1ccccc1)S(=O)(=O)c1ccc(Cl)c(NC(=O)COC(=O)c2cc(O)c3ccccc3c2O)c1	TIM10 inh 45 (no result: PfHsp90 set2, ATG4B inhibitor) | TIM10 conf 32
CNC(=O)c1cc2c(ccc3ccccc32)o1	TIM10 inh 61 | TIM10 conf 59
CCn1c(=O)c2c(nc3n2CCCN3CCc2ccccc2)n(C)c1=O	none
CCOC(=O)c1ccc[n+](CC(=O)c2ccc(OC)cc2)c1	none
Cc1ccc(S(=O)(=O)N(CCO)Cc2cc3ccc(C)c(C)c3[nH]c2=O)cc1	none
O=C(CNC(=O)C1CCCCC1)Nc1cc(Cl)cc(Cl)c1	TIM10 inh 41 | TIM10 conf inactive
Cc1cc(-c2nnc(SCC(=O)Nc3ccccc3)n2C)no1	TIM10 inh 54 | TIM10 conf inactive
CC1=C(C(=O)O)N2C(=O)C(NC(=O)c3c(F)cccc3F)C2SC1 (stereo not given)	none (no result: SKKanGAS inh)
Cc1cccc(N/N=C/c2ccc(O)c(O)c2O)c1	none
COCC(=O)Nc1cccc(Br)c1	none
CCOC(=O)N1CCN(C(=S)NC(=O)c2c(-c3c(Cl)cccc3Cl)noc2C)CC1	none | TIM10 conf inactive
c1cc(-c2nnc3sc(C4CCCCC4)nn23)ccn1	TIM10 inh 41 | TIM10 conf inactive
O=[N+]([O-])c1cccc(NN=Nc2ccccc2)c1	TIM10 inh 41 | TIM10 conf 31
Cc1nn2c(-c3ccco3)nnc2c2ccccc12	TIM10 inh 62 (no result: PfHsp90 set2) | TIM10 conf 48
Cc1ccc(NC(=O)C2CCN(C(=O)OC(C)(C)C)CC2)cc1S(=O)(=O)N1CCCCC1	TIM10 inh 56 (no result: SKKanGAS inh) | TIM10 conf inactive
COc1cc(/C=N/NC(=S)NC2CC3C=CC2C3)cc(OC)c1OC (stereo not given)	TIM10 inh 49 | TIM10 conf 31
Brc1ccc(-c2ccc(CNCc3ccccn3)o2)cc1	SKKanGAS inh 67, TIM10 inh 69 | TIM10 conf inactive
CCc1cc2c(=O)c(-c3nc4ccccc4[nH]3)coc2cc1OC(=O)N1CCOCC1	TIM10 inh 57 | TIM10 conf 62
CC(C)Cn1c(C(C)C)nc([N+](=O)[O-])c1S(=O)(=O)c1ccc(F)cc1	TIM10 inh 40 | TIM10 conf inactive
CCS(=O)(=O)c1nc(S(=O)(=O)c2ccc(C)cc2)c(NCCN2CCOCC2)s1	SKKanGAS inh 54, TIM10 inh 97 | TIM10 conf inactive
CCOC(=O)c1ccc(NC(=O)CCS(=O)(=O)c2ccc(Br)s2)cc1	TIM10 inh 44 (no result: PfHsp90 set2) | TIM10 conf inactive
O=C(N/N=C/c1ccccn1)c1cc(-c2ccc3ccccc3c2)n[nH]1	TIM10 inh 60 | TIM10 conf inactive
Cc1cc(N(C)C)nc(Nc2ccccc2)n1	none (no result: SKKanGAS inh)
COC(=O)C1C2CCCCC1C(=O)O2 (stereo not given)	none (no result: SKKanGAS inh, tim23-1 inh, TIM10 inh, tim10-1 inh)
O=C(/C=C/c1cccc(Br)c1)NCC1CCCCC1	TIM10 inh 41 | TIM10 conf 33
CC12CC(c3ccccc3O1)N(C(=O)c1ccco1)C(=S)N2c1ccc(F)cc1 (stereo not given)	TIM10 inh 42 | TIM10 conf 40
COc1ccc(-c2sc3ccccc3c2-c2ccc(OCCN3CCCCC3)cc2)cc1	none (no result: SKKanGAS inh)
COCc1[nH]nc2c1C(c1ccsc1)C(C#N)=C(N)O2 (stereo not given)	none
CC(C)(C)C(=O)Nc1nnc(SCc2cccc(F)c2)s1	none
O=C1C(Cl)=C(N2CCCCC2)C(=O)C(Cl)=C1c1cnc(N2CCCCC2)s1	none
